MBD2 DNA inh: blocks human MBD2 binding to methylated DNA; TR-FRET, MBD2 binding to methylated oligonucleotide; 0.31% of 370,000 active; Q9UBB5; inhibition, % at 4.4 µM; in the data active means inhibition above about 13%
LEDGF integ inh: blocks HIV-1 LEDGF/p75-dependent DNA integration | TR-FRET IN-LEDGF/p75 DNA integration, Eu/Cy5 | inhibition, % at 3.7 µM | 0.64% of 370,000 active | AID 743269;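 active means inhibition above the screen-wide mean plus 3 SD, cut at about 13% in these data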;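 further: signal is the Cy5 over europium emission ratio at 671 and 618 nm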
PRMT1 inh: PRMT1 (human) inhibition, primary screen. recombinant PRMT1, activity-based probe fluorescence polarization. inhibition, % at 2.79 µM. 1.3% of 370,000 active. AID 652257;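 active means inhibition above about 21% made by adding two undisclosed values, limit read from the data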
Target sequence (Q99873 whole entry, looked up): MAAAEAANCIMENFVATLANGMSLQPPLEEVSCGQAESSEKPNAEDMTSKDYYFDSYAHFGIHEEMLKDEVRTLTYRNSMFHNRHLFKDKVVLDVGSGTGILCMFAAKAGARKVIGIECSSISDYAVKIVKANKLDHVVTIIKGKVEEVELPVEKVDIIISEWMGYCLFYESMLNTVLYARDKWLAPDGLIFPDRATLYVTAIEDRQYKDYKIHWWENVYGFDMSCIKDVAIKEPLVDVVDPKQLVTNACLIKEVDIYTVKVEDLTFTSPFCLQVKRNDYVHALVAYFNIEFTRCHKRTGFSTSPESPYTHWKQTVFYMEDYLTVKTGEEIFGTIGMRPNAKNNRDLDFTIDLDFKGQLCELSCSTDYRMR
UHRF1 binding: UHRF1 methyl-DNA binding inhibition | UHRF1 binding to methylated oligo, TR-FRET | Q96T88 | 0.75% of 370,000 active | inhibition, % at 4.4 µM | AID 687016; in the data active means inhibition above about 21%;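 further: UHRF1 SRA domain binding a hemimethylated CpG hairpin DNA probe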
Numbers stand for hits; 0 = inactive. Rows were chosen to be rich in hits. Some 2.5% of all compounds tested hit in one or more screens of this group.

SMILES | MBD2 DNA inh | LEDGF integ inh | PRMT1 inh | UHRF1 binding
COc1cc(C(=S)N2CCCC2)cc(Cl)c1OCC(=O)Nc1ccc(C)cc1C | 0 | 0 | 22 | 0
COCCNC(=O)CN(C(=O)Cn1nnc2ccccc21)c1ccccc1C | 0 | 0 | 0 | 0
COc1cc([C@H]2OC[C@H]3[C@@H]2CO[C@H]3c2ccc(O)c(OC)c2)ccc1O | 0 | 0 | 0 | 0
CCCCOc1ccc(Nc2cc(Cl)ccc2C(=O)O)cn1 | 0 | 0 | 0 | 22
Cc1cc(-c2cc(-c3ccc(Cl)cc3)nc(N)c2C#N)co1 | 0 | 0 | 39 | 0
Cc1ccc(C2=NN(CCC(=O)NC3CCCC3)C(=O)CC2)cc1 | 0 | 0 | 0 | 23
CCC1=C/C(=C/c2sc3ccccc3[n+]2CC)CC(C)(C)C1 | 0 | 0 | 37 | 0
CCC[C@H]1[C@@H](OC(=O)N2CCN(c3ccccc3)CC2)CC[C@@]23CCCN2C(=O)CCC[C@@H]13 | 0 | 0 | 0 | 0
Cc1occc1C(=O)N(Cc1nc(-c2ccccc2)no1)C(C)C | 0 | 0 | 0 | 24
O=C(COC(=O)CCSc1ccccc1)Nc1ccccc1Br | 0 | 0 | 0 | 0
CCOc1ccc(Cl)cc1-c1cc(C(=O)NC2CCCCC2)[nH]n1 | 0 | 0 | 0 | 79
CC1CCCC(C)N1/N=C/c1ccc(N(C)C)cc1 (stereo not given) | 0 | 0 | 0 | 24
COC(=O)[C@]12C[C@H](CC(=O)NCc3ccccc3)C(=O)N(CCc3ccc(OC)c(OC)c3)C1=C[C@H](C1CCCC1)O[C@@H]2C | 0 | 0 | 0 | 0
Cc1ccc(NC(=O)c2cc(S(=O)(=O)NCC3CCCO3)ccc2F)cc1 (stereo not given) | 0 | 0 | 0 | 45.2
CCN(CCn1cccn1)C(=O)c1ccc(OC2CCN(C(=O)CCOC)CC2)cc1 | 0 | 0 | 0 | 0
Cc1ccccc1OCCC(=O)N1CCN(S(=O)(=O)c2ccc(Cl)cc2)CC1 | 0 | 0 | 0 | 0
O=S(=O)(c1ccc(Br)cc1)N1CCCN(Cc2cccc(F)c2)CC1 | 0 | 0 | 0 | 62.3
O=C(O)CC1c2ccccc2CCN1S(=O)(=O)c1cccs1 (stereo not given) | 0 | 0 | 0 | 24
CCCCN(CC)CCCNC(=O)c1cc2c(-c3ccc(OC)c(OC)c3)nn(C)c2s1 | 0 | 0 | 0 | 24
COc1ccccc1-n1ccnc(SCC(=O)NCCc2ccccc2)c1=O | 0 | 0 | 23 | 0
Cc1ccc(S(=O)(=O)NCC2CCCO2)cc1 (stereo not given) | 0 | 0 | 0 | 0
O=C(Nc1ccccc1F)C1CCN(C(=O)NCc2ccccc2)CC1 | 0 | 0 | 0 | 24
CC(C)C[C@@H](COCc1ccc([N+](=O)[O-])cc1)N1CCN(C(=O)c2ccc(C(F)(F)F)cc2)CCC1=O | 0 | 0 | 0 | 22
COc1cc2c(cc1OC)C(c1ccccc1)NC(C)(C)C2 (stereo not given) | 0 | 0 | 0 | 46
O=S(=O)(c1ccccc1)c1nc(-c2ccccc2Cl)oc1NCCCN1CCOCC1 | 0 | 0 | 0 | 40
SMILES | MBD2 DNA inh | LEDGF integ inh | PRMT1 inh | UHRF1 binding
CC(C)Oc1ccc(CCC(=O)N/N=C/c2ccncc2)cc1 | 0 | 0 | 0 | 27
CCc1csc(CNC(=O)C2CCC(=O)N(Cc3cccc(F)c3)C2)n1 (stereo not given) | 0 | 0 | 0 | 0
CC1(C(=O)NCc2ccccc2)Cc2c(-c3ccccc3)ccnc2O1 (stereo not given) | 0 | 0 | 0 | 66
COc1ccc(Cl)cc1Nc1nc(NCCO)nc(N2CCCCC2)n1 | 0 | 0 | 0 | 0
CN(C(=O)CCc1nnc(CCCCc2ccccc2)o1)C1CC(C)(C)NC(C)(C)C1 | 0 | 0 | 0 | 46
Cc1nc(C(F)(F)F)ccc1C(=O)N1CCC1(C)C(=O)NS(=O)(=O)c1ccc2c(c1)CCO2 (stereo not given) | 0 | 0 | 0 | 0
CC(CC(=O)Nc1ccc2c(c1)c(=O)n(C)n2-c1ccccc1F)c1ccccc1 (stereo not given) | 0 | 0 | 0 | 0
O=C(O)C1OC(Oc2cc3oc(-c4ccccc4)cc(=O)c3c(O)c2O)C(O)C(O)C1O (stereo not given) | 0 | 0 | 28 | 0
CC(CCc1ccccc1)NC(=S)NC(=O)c1ccco1 (stereo not given) | 0 | 0 | 0 | 0
COc1ccc2nc(Nc3sc4c(c3C(N)=O)CCCC4)sc2c1 | 0 | 0 | 45 | 0
O=C(Nc1cccc(C(F)(F)F)c1)c1csc(COCCO)n1 | 0 | 0 | 0 | 0
Cc1ccc(-c2nc3c(Cl)cc(C(F)(F)F)cn3c2Cc2ccccc2C(F)(F)F)cc1 | 0 | 0 | 0 | 0
Cn1c(Oc2ccncc2)nc2cc(-c3ccsc3)sc2c1=O | 0 | 0 | 0 | 0
COCCNC(=O)C1CCCN(C(=O)c2cc(C(C)(C)C)nn2C)CC1 (stereo not given) | 0 | 0 | 0 | 25
COc1cccc(CNS(=O)(=O)/C=C/c2ccc3c(c2)OCO3)c1 | 0 | 0 | 0 | 0
Cn1ccc2c(-c3ccc(F)nc3)cc3c(c21)C1CCC3C1 (stereo not given) | 0 | 0 | 23 | 0
COc1cccc(/C=C/C(=O)OCC(=O)NCCC2=CCCCC2)c1 | 0 | 0 | 0 | 37
CC(C)N(CCn1c(SCC(=O)N2CC(=O)Nc3ccccc32)nc2ccccc2c1=O)C(C)C | 0 | 0 | 0 | 0
CC(=O)N(C(C)=O)c1ncn(C)c1S(=O)(=O)Nc1ccccc1 | 0 | 0 | 0 | 0
Cc1ccc(-n2c(-c3cc(-c4ccco4)[nH]n3)n[nH]c2=S)c(Br)c1 | 0 | 0 | 0 | 0
CC(C)N1CCc2c(sc(NC(=S)NC(=O)c3ccccc3)c2C#N)C1 | 21 | 0 | 28 | 0
Cc1ccc(N2C(=O)CC(Sc3ncccc3C(=O)O)C2=O)cc1 (stereo not given) | 0 | 0 | 0 | 0
CC(C)=CCC/C(C)=C/CC/C(C)=C/CC/C(C)=C/CC1=C(C)C(=O)c2ccccc2C1=O | 0 | 0 | 0 | 0
CCCCN1C[C@H](CO)Oc2cccc(F)c2S1(=O)=O | 0 | 0 | 0 | 0
O=C(/C=C/c1ccco1)NC(=S)Nc1ccccc1O | 0 | 0 | 21 | 0
SMILES | MBD2 DNA inh | LEDGF integ inh | PRMT1 inh | UHRF1 binding
Cc1ccc(CS(=O)(=O)CCC(=O)NCc2ccccc2Cl)cc1 | 0 | 0 | 0 | 0
O=C(c1ccc2c(=O)n(Cc3ccccc3Cl)c(=S)[nH]c2c1)N1CCOCC1 | 0 | 0 | 0 | 0
Cc1ccc(C(=O)Nn2c(C)nc3ccccc3c2=O)cc1C | 0 | 0 | 0 | 0
CC(=O)Nc1ccc(S(=O)(=O)N2CCN=C2SCc2ccc([N+](=O)[O-])cc2)cc1 | 0 | 0 | 0 | 0
O=C(NCCc1ccc(F)cc1)c1ccc2c(c1)ncn2C1CCCCC1 | 0 | 0 | 0 | 0
COc1cc2c(O)cc(C(=O)O)c(-c3cc(OC)c(OC)c(OC)c3)c2cc1OC | 0 | 0 | 0 | 0
Cc1ccc(C)c(COC(=O)CCN=C2NS(=O)(=O)c3ccccc32)c1 | 0 | 0 | 0 | 0
O=C(Nc1ccc2ccccc2c1)NC1CCCCN(Cc2ccc(Cl)cc2)C1=O (stereo not given) | 0 | 0 | 0 | 0
